Source: PubChem BioAssay (NCATS)
Values joined by “and” are separate entries in the source; they are usually repeats but may differ in a detail not shown here. Equal values may be shown once. Results filed as inconclusive are left out. A call without a number means that no potency is given here. Values without a mark were called inactive. Active and inactive are the calls of the source. Unless noted, calls come from the whole dose curve; as a rule, active = well fitted curve in the direction sought with a large enough effect; inconclusive = small, poorly fitted or top-dose-only effect, or another doubt; inactive = no such curve, though single readings can be large; an effect the other way counts as inactive or inconclusive.

Legend:
[1] = biological target: Calcium and integrin-binding protein 1 (Homo sapiens) (UniProt Q99828); test: Primary qHTS for Identification of Calcium Integrin Binding Protein 1 (CIB1) Competitor (AID 1508620);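 note: GST tagged CIB1 binding a fluorescein labelled alphaIIb integrin peptide tracer; top concentration of the series differs between compounds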
Procedure, shortened: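 CIB1-GST (1 uM final) and compound incubated 15 min at room temperature before adding FITC-alphaIIb peptide tracer (100 nM final). Competition for binding read by fluorescence polarization (ex 480, em 540) after another 15 min at room temperature.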

[2] = biological target: Cytochrome P450 2C9 (Homo sapiens) (UniProt P11712); test: Cytochrome P450 family 2 subfamily C member 9 (CYP2C9) small molecule antagonists: luciferase biochemical (cell-free) qHTS assay (AID 1645842; active = well fitted curve in the direction sought with a large enough effect in the repeat runs; an effect the other way counts as inactive or inconclusive; note: nearly all actives have a fitted effect of over 55% in size; note: potency is the fitted concentration of half-maximal effect; for activity change, negative = inhibition: series mostly up to about 57 µM)
Procedure, shortened: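 P450-Glo CYP2C9 system: proluciferin substrate with enzyme in mix containing 0.4% BSA, 10 min at room temperature, then NADPH regeneration solution added and incubated 1 h at 37C. Detection reagent stopped reaction; luminescence read after 20 min as RLU.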

[3] = biological target: Cytochrome P450 2D6 (Homo sapiens) (UniProt P10635); test: Cytochrome P450 family 2 subfamily D member 6 (CYP2D6) small molecule antagonists: luciferase biochemical (cell-free) qHTS assay (AID 1645840; active = well fitted curve in the direction sought with a large enough effect in the repeat runs; an effect the other way counts as inactive or inconclusive; note: nearly all actives have a fitted effect of over 55% in size; note: potency is the fitted concentration of half-maximal effect; for activity change, negative = inhibition: series mostly up to about 57 µM)
Procedure, shortened: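 P450-Glo CYP2D6 system: proluciferin substrate converted by enzyme to luciferin, read by luminescence proportional to activity. Enzyme-substrate mix with compound 10 min at room temperature, then NADPH regeneration 1 h before detection reagent.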

[4] = Primary qHTS for inhibitors of nuclear receptor binding SET domain protein 2 (NSD2) in an RCH-ACV wild type WT cells (2C) (AID 1645877); note: nearly all actives have a fitted effect of over 70% in size; note: potency is the fitted concentration of half-maximal effect
[5] = Primary qHTS for inhibitors of nuclear receptor binding SET domain protein 2 (NSD2) in an isogenic RCH-ACV NSD2 p.E1099K mutant (9B) (AID 1645876); note: nearly all actives have a fitted effect of over 70% in size; note: potency is the fitted concentration of half-maximal effect

Chain of Cytochrome P450 2D6 (Homo sapiens) (P10635 whole entry, looked up): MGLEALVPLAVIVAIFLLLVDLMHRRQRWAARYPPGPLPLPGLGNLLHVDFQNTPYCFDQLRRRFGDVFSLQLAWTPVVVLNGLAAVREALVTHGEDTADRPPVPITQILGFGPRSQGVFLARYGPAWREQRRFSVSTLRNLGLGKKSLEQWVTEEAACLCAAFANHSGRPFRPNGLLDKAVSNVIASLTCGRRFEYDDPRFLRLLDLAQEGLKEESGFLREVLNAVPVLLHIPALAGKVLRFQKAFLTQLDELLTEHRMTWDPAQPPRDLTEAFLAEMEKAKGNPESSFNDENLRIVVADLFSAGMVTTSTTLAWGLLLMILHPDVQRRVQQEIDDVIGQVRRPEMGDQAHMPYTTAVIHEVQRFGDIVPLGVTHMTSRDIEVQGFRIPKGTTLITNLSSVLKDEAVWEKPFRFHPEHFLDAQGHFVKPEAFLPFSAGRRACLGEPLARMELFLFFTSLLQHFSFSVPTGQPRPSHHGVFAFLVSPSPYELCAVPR
Chain of Cytochrome P450 2C9 (Homo sapiens) (P11712 whole entry, looked up): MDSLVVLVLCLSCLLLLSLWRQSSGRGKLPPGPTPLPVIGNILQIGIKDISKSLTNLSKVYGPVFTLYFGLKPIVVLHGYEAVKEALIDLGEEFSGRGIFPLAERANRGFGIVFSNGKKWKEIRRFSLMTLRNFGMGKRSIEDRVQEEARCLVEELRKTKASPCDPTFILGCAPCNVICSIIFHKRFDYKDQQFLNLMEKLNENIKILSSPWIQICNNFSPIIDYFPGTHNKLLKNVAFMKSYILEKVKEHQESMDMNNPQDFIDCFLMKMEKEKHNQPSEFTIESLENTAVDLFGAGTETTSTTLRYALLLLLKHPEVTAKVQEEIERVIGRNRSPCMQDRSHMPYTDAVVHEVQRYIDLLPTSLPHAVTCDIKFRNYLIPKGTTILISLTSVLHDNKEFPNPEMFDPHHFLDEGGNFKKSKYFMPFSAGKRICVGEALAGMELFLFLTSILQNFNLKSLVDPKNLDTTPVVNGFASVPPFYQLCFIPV
Chain of Calcium and integrin-binding protein 1 (Homo sapiens) (Q99828 whole entry, looked up): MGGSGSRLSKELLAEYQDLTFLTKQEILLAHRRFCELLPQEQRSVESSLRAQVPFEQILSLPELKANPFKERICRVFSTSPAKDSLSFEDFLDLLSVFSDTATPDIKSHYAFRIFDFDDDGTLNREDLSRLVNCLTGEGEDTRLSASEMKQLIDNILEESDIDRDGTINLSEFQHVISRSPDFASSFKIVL

CNC(=O)COC(=O)N1CCC(CCc2ccc(Cl)cc2)CC1
Potency [1]: inactive | Potency [2]: 21.3 µM (active)

CC(C)(O)c1ccc2c(c1)ncn2-c1cccc(-c2ccccc2C#N)c1
Potency [1]: inactive | Potency [2]: 2.13 µM (active)

O=C1COc2nccc(-c3ccccc3F)c2CN1Cc1cc(C(F)(F)F)cc(C(F)(F)F)c1
Potency [1]: inactive | Potency [2]: 21.3 µM (active)

COc1ccccc1-c1ccc(-c2cn(C(=O)N3CCCCC3Cc3ccccc3)nn2)cc1 (centres undefined)
Potency [1]: inactive | Potency [3]: inactive | Potency [4]: inactive

O=C(Nc1ccc(N2C(=O)[C@@H]3[C@H](C2=O)[C@@H]2C=C[C@H]3C2)c(Cl)c1)c1ccccn1
Potency [1]: inactive | Potency [2]: 12 µM (active)

OC1CCC(Nc2nc(-c3ccccc3)nc3[nH]ccc23)CC1 (centres undefined)
Potency [1]: inactive | Potency [2]: 2.68 µM (active)

COc1ccc2nccc(C(=O)CC[C@@H]3CCN(CC#Cc4cc(F)cc(F)c4F)C[C@@H]3C(=O)O)c2c1
Potency [1]: inactive | Potency [2]: 7.56 µM (active)

CC1=C(C(=O)Nc2cc(Cl)ccc2Cl)C(c2ccco2)C2=C(CCCC2=O)N1 (centres undefined)
Potency [1]: inactive | Potency [2]: 1.07 µM (active)

COc1ccc(CCCN2CCC(COC(c3ccccc3)c3ccccc3)CC2)cc1
Potency [1]: inactive | Potency [3]: 0.0535 µM (active) | Potency [4]: 16.3 µM (active)

CCCn1cc2c(nc(NC(=O)Nc3ccc(OC)cc3)n3nc(-c4ccco4)nc23)n1
Potency [1]: inactive | Potency [2]: 6.01 µM (active)

Cn1c(SCC(=O)N2CCC[C@H]2C(=O)Nc2ccccc2-c2ccccc2)nc2ccccc21
Potency [1]: inactive | Potency [3]: 16.9 µM (active) | Potency [4]: inactive

COc1c(F)cccc1C(=O)N1C[C@@H](C)CC[C@H]1CNc1ccc(Br)cn1
Potency [1]: inactive | Potency [2]: 5.35 µM (active)

Cn1c(CO)c(-c2ccccc2)c2cc([N+](=O)[O-])ccc21
Potency [1]: inactive | Potency [2]: 19 µM (active)

NS(=O)(=O)c1ccc(N2N=C(c3ccccc3)CC2c2ccccc2)cc1 (centres undefined)
Potency [1]: inactive | Potency [2]: 10.7 µM (active)

Cc1cc(C)c2c(c1)C(N(Cc1cc(C(F)(F)F)cc(C(F)(F)F)c1)c1nnn(C)n1)CCCN2CC1CCC(C(=O)O)CC1 (centres undefined)
Potency [1]: inactive | Potency [2]: 10.7 µM (active)

Cc1ccc(N2CCN(S(=O)(=O)N3CCCCC3)CC2)c(C)c1
Potency [1]: inactive | Potency [2]: 0.849 µM (active)

CC(C)(C)c1ccc(NC(=O)N2CCN(c3ncccc3Cl)CC2)cc1
Potency [1]: inactive | Potency [2]: 6.01 µM (active)

COc1ccccc1OCCN1CC(COc2cccc3[nH]c4ccccc4c23)OCC1=O (centres undefined)
Potency [1]: inactive | Potency [2]: 0.849 µM (active)

O=C(O)c1cccc(-c2ccc(-c3cn(C(=O)N4CCCCC4Cc4ccccc4)nn3)cc2)c1 (centres undefined)
Potency [1]: inactive | Potency [2]: 8.49 µM (active)

O=C(NCc1ccccc1-c1ccccc1C(=O)NCCc1ccccn1)OCc1ccccc1
Potency [1]: inactive | Potency [2]: 2.68 µM (active)

Cc1cc(-c2nc(-c3ccc(OC(F)(F)F)cc3)no2)nn1Cc1ccnc(N2CCN(C3CC3)CC2)c1
Potency [1]: inactive | Potency [2]: 6.01 µM (active)

COc1cc(C(=O)NCC2(N(C)C)CCCC2)cc(OC)c1OCc1ccccc1
Potency [1]: inactive | Potency [2]: inactive

CCCc1cc(C)[nH]c(=O)c1CNC(=O)c1cc(-c2ccc(N3CCN(C(C)C)CC3)nc2)cc2c1cnn2C(C)C
Potency [1]: inactive | Potency [2]: 10.7 µM (active) | Potency [5]: 11.5 µM (active) and 7.42 µM (active) | Potency [4]: 11.5 µM (active) and 5.25 µM (active)

CNC(C)C(=O)NC(C(=O)N1CCCC1C(=O)Nc1snnc1-c1ccccc1)C1CCCCC1 (centres undefined)
Potency [1]: inactive | Potency [2]: inactive | Potency [5]: inactive | Potency [4]: inactive

COc1cc2ncnc(Nc3ccc(O)c(Br)c3)c2cc1OC
Potency [1]: inactive | Potency [2]: 5.35 µM (active) | Potency [5]: 11.6 µM (active) and 10.5 µM (active) | Potency [4]: 13 µM (active) and 14.8 µM (active)

COc1cc2c(cc1OC)CN(C(=O)/C=C/c1c(-c3ccccc3)n(C)c3ncccc13)CC2
Potency [1]: inactive | Potency [2]: 0.268 µM (active) | Potency [5]: 8.17 µM (active) | Potency [4]: 11.5 µM (active)

CCC(=C(c1ccc(OCCN2CCCC2)cc1)c1ccc(OCCN2CCCC2)cc1)c1ccccc1
Potency [1]: inactive | activity change, negative = inhibition [2]: 1.82% [at 11.5 µM] | Potency [5]: 3.65 µM (active) | Potency [4]: 3.65 µM (active)

Cc1cc(-c2cc(OC(=O)c3ccccc3)ccc2Cl)cc2nnc(Nc3ccc(OCCN4CCCC4)cc3)nc12
Potency [1]: inactive | Potency [2]: inactive | Potency [5]: 12.9 µM (active) | Potency [4]: 7.96 µM (active)

COc1ccc(S(=O)(=O)Nc2cc(Cl)cc(Cl)c2OC)cc1N1CCNCC1
Potency [1]: inactive | Potency [2]: 12 µM (active) | Potency [5]: 20.5 µM (active)
